According to PubChem BioAssay AID1159580 (chemical genetic matrix, 2015):
Values joined by “and” are separate entries in the source; they are usually repeats but may differ in a detail not shown here. Identical values can stand only once. Hit rate of the full screen: of about 5,500 compounds, about 2,000 (36%) were called active. About 18% were inconclusive and are not listed. No stated cut-off is given here; in the data, active means normalized growth mostly below about 0.91 (no sharp cut-off); inconclusive means no clear call, values can overlap the other calls; inactive means mostly above about 0.92. The list shows a part of the results. Where a SMILES comes first, the peptide text is derived from it. Bridges are numbered along the chain shown (N, C = ends). [ ]: non-standard residue; d: D form. The star is where a group is joined. Octanoyl(6-Me) = CCC(C)CCCCC(=O)*; Dab = NCC[CH](N)C(=O)O

Experiment: chemical genetic growth profiling, strain panel (AID 1159580);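 further: tested at 20 µM; growth read once vehicle control cultures reached saturation at 30 °C; 1 = growth at the plate median or of vehicle wells; lower values mean less growth of the strain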
Conditions: S. cerevisiae deletion strains, growth OD

Measured: normalized growth

CCC(C)CCCCC(=O)NC(CCN)C(=O)NC(C(=O)NC(CCN)C(=O)NC1CCNC(=O)C(C(C)O)NC(=O)C(CCN)NC(=O)C(CCN)NC(=O)C(CC(C)C)NC(=O)C(Cc2ccccc2)NC(=O)C(CCN)NC1=O)C(C)O (configuration not stated) ({Octanoyl(6-Me)}-[Dab]T[Dab][Dab][Dab]FL[Dab][Dab]T; lactam 4-C; configuration not given here)
inactive: locus YAL013W, strain DEP1, active compounds read low 1 | locus YAL021C, strain ccr4, active compounds read low 0.95 | locus YAL026C, strain drs2, active compounds read low 0.934 | locus YAL030W, strain snc1, active compounds read low 0.99 | locus YBL061C, strain skt5, active compounds read low 0.99 | locus YBR009C, strain hhf1, active compounds read low 0.98 | locus YBR021W, strain FUR4, active compounds read low 0.996 | locus YBR023C, strain chs3, active compounds read low 0.99 | locus YBR171W, strain sec66, active compounds read low 1 | locus YBR229C, strain ROT2, active compounds read low 1 | locus YBR231C, strain swc5, active compounds read low 1 | locus YBR279W, strain paf1, active compounds read low 0.99 | locus YCL011C, strain gbp2, active compounds read low 0.995 | locus YCL016C, strain dcc1, active compounds read low 0.975 | locus YCL029C, strain bik1, active compounds read low 1.02 | locus YCL061C, strain MRC1, active compounds read low 0.959 | locus YCL069W, strain vba3, active compounds read low 0.999 | locus YCR088W, strain abp1, active compounds read low 0.997 | locus YDL005C, strain med2, active compounds read low 0.99 | locus YDL035C, strain GPR1, active compounds read low 0.973 | locus YDL040C, strain nat1, active compounds read low 1 | locus YDL074C, strain BRE1, active compounds read low 1.01 | locus YDL101C, strain DUN1, active compounds read low 1.02 | locus YDL134C, strain PPH21, active compounds read low 0.997 | locus YDL185W, strain tfp1, active compounds read low 1 | locus YDL192W, strain arf1, active compounds read low 0.991 | locus YDR001C, strain nth1, active compounds read low 1.01 | locus YDR069C, strain doa4, active compounds read low 0.989 | locus YDR101C, strain arx1, active compounds read low 1.01 | locus YDR137W, strain rgp1, active compounds read low 1.08 | locus YDR150W, strain NUM1, active compounds read low 0.995 | locus YDR159W, strain sac3, active compounds read low 0.985 | locus YDR162C, strain NBP2, active compounds read low 0.99 | locus YDR195W, strain ref2 0.953 | locus YDR297W, strain sur2, active compounds read low 0.994 | locus YDR318W, strain mcm21, active compounds read low 1.01 | locus YDR334W, strain swr1, active compounds read low 1 | locus YDR335W, strain msn5, active compounds read low 0.998 | locus YDR388W, active compounds read low 1.01 | locus YDR392W, strain spt3, active compounds read low 0.802 | locus YDR502C, strain sam2, active compounds read low 0.997 | locus YEL003W, strain gim4, active compounds read low 0.997 | locus YEL037C, strain rad23, active compounds read low 1 | locus YEL061C, strain CIN8 (second series), active compounds read low 1 | locus YEL061C, strain CIN8, active compounds read low 0.998 | locus YER015W, strain faa2, active compounds read low 0.992 | locus YER016W, strain bim1, active compounds read low 1 | locus YER110C, active compounds read low 1.02 | locus YER111C, strain swi4, active compounds read low 1 | locus YER155C, strain BEM2 (second series), active compounds read low 0.91 | locus YER155C, strain BEM2, active compounds read low 1.02 | locus YER167W, strain BCK2, active compounds read low 0.996 | locus YFR010W, strain ubp6, active compounds read low 0.999 | locus YGL078C, strain dbp3, active compounds read low 0.993 | locus YGL086W, strain mad1, active compounds read low 0.989 | locus YGL167C, strain pmr1, active compounds read low 0.978 | locus YGL173C, strain kem1, active compounds read low 0.99 | locus YGL227W, strain vid30, active compounds read low 1.01 | locus YGL240W, strain doc1, active compounds read low 0.986 | locus YGL248W, strain PDE1, active compounds read low 1.01 | locus YGL253W, strain hxk2, active compounds read low 1.01 | locus YGR078C, strain PAC10, active compounds read low 1.02 | locus YGR135W, strain pre9, active compounds read low 0.998 | locus YGR229C, strain SMI1, active compounds read low 0.976 | locus YGR252W, strain gcn5, active compounds read low 0.937 | locus YHR013C, strain ard1, active compounds read low 0.901 | locus YHR027C, strain rpn1, active compounds read low 0.989 | locus YHR030C, strain SLT2, active compounds read low 1 and 0.991 | locus YHR079C, strain IRE1 (second series), active compounds read low 1.01 | locus YHR079C, strain IRE1, active compounds read low 0.995 | locus YHR094C, strain hxt1, active compounds read low 1.01 | locus YHR129C, strain ARP1, active compounds read low 1.01 | locus YHR142W, strain chs7, active compounds read low 1.01 | locus YHR200W, strain rpn10, active compounds read low 0.996 | locus YIL066C, strain RNR3, active compounds read low 0.984 | locus YIL073C, strain SPO22, active compounds read low 1.02 | locus YIL125W, strain kgd1, active compounds read low 0.994 | locus YIR030C, strain dcg1, active compounds read low 1.01 | locus YJL092W, strain hpr5, active compounds read low 1 | locus YJL095W, strain BCK1 (second series), active compounds read low 1.01 | locus YJL095W, strain BCK1, active compounds read low 1.02 and 1 | locus YJL115W, strain asf1, active compounds read low 0.977 | locus YJL129C, strain trk1, active compounds read low 1.09 | locus YJL134W, strain LCB3, active compounds read low 1 | locus YJL154C, strain vps35, active compounds read low 1.01 | locus YJL164C, strain tpk1, active compounds read low 0.98 | locus YJL166W, strain qcr8, active compounds read low 0.981 | locus YJL168C, strain set2, active compounds read low 1.01 | locus YJL187C, strain SWE1 (second series), active compounds read low 1.02 | locus YJL187C, strain SWE1, active compounds read low 0.998 | locus YJR043C, strain POL32, active compounds read low 1.02 | locus YJR066W, strain TOR1, active compounds read low 0.97
